A short description of experiment [1]: ATG_CRE_CIS: Attagene CIS-FACTORIAL HepG2 Assay for human cAMP Responsive Element (CRE) binding protein 3 (AID 2282926). The conditions noted are these: HepG2 CRE cis-reporter, Attagene multiplexed mRNA; actives raise or lower the signal. The procedure, abridged: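 HepG2 cells transiently transfected with cis-element-driven multiple reporter transcription units; CRE reporter mRNA measured 24 h after dosing by RT-PCR, 6-FAM labelling, HpaI digestion and capillary electrophoresis. Bidirectional fit versus DMSO baseline.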

Experiment [2] concerns the target CCAAT/enhancer-binding protein beta (Homo sapiens) (UniProt P17676). Kind of experiment: ATG_C_EBP_CIS: Attagene CIS-FACTORIAL HepG2 Assay for human CCAAT/Enhancer Binding Protein (C/EBP) beta (AID 2282927). The conditions noted are these: HepG2 Attagene cis-factorial transcription factor reporter; actives raise or lower the signal. Put shortly: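 Changes in reporter mRNA, rather than exogenous chimeric receptor activity, reflect native C/EBP signalling in transfected HepG2 cells dosed for 24 h; transcripts are detected by RT-PCR and capillary electrophoresis.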

Experiment [3] in a line: ATG_CMV_CIS: Attagene CIS-FACTORIAL HepG2 Assay for human CMV (Internal Marker) (AID 2282928).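 Also: endpoint acts as a background internal control marker rather than a target.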 The conditions noted are these: HepG2 CMV promoter reporter, transcription factor profiling; actives raise or lower the signal. Put shortly:
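After transient transfection of HepG2 with reporter transcription units driven by cis-regulatory promoters, cells receive test chemical for 24 h. Labeled reporter amplicons, digested with HpaI, are sized and quantified by capillary electrophoresis against DMSO.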

Experiment [4] can be described thus: ATG_DR4_LXR_CIS: Attagene CIS-FACTORIAL HepG2 Assay for human Liver X Receptor (LXR), DR4 submotif (AID 2282929). The conditions noted are these: HepG2 Attagene DR4 cis-reporter, mRNA transcription; actives raise or lower the signal. The procedure, abridged:
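Endogenous factor activity at a DR4 cis-element is read as reporter mRNA in transiently transfected HepG2 cells. Exposure lasts 24 h; transcripts are amplified, fluorescently labelled and sized by capillary electrophoresis, with DMSO as baseline.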

The target in experiment [5] is Aryl hydrocarbon receptor (Homo sapiens) (UniProt P35869). Put plainly: ATG_Ahr_CIS: Attagene CIS-FACTORIAL HepG2 Assay for human Aryl Hydrocarbon Receptor (Ahr) (AID 2282930). To be noted: HepG2 AhR cis-factorial reporter transcription; actives raise or lower the signal. Put shortly:
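HepG2, transient MRTU (cis) transfection, 24 h exposure. RNA → cDNA → PCR → 6-FAM primer extension → HpaI 2 h 37 C → CE. Fit: bidirectional, DMSO baseline.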

The nature of experiment [6]: ATG_AP_2_CIS: Attagene CIS-FACTORIAL HepG2 Assay for human Activator Protein 2 (AP-2) (AID 2282932). To be noted: HepG2 AP-2 cis-reporter, Attagene transcription factor profiling; actives raise or lower the signal. The procedure, abridged:
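HepG2, transient MRTU transfection, cis-regulated reporters; 24 h compound exposure; RNA isolated, RT-PCR, 6-FAM labelling, HpaI digest, CE fluorescence. DMSO = negative control/baseline, bidirectional fit.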

Experiment [7] can be described thus: ATG_BRE_CIS: Attagene CIS-FACTORIAL HepG2 Assay for human Bone Morphogenetic Protein (BMP) Response Element (BRE) (AID 2282933). The conditions noted are these: HepG2 BMP response element reporter, Attagene transcription factor profiling; actives raise or lower the signal. Put shortly:
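After a 24 h chemical treatment, transiently transfected HepG2 cells were lysed for RNA; reporter transcripts were quantified by fluorescent RT-PCR and capillary electrophoresis, normalised to DMSO.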

The target in experiment [8] is Retinoic acid receptor alpha (Homo sapiens) (UniProt P10276). Put plainly: ATG_DR5_RAR_CIS: Attagene CIS-FACTORIAL HepG2 Assay for human Retinoic Acid Receptor Alpha (RARE), DR5 submotif (AID 2282934). To be noted: HepG2 Attagene cis-factorial RARE DR5 reporter, mRNA; actives raise or lower the signal. The procedure, abridged: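 HepG2, transient cis-reporter transfection, 24 h exposure. mRNA readout: RT-PCR, FAM label, HpaI cut, capillary electrophoresis. DMSO baseline, gain/loss fitting.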
Chain of Retinoic acid receptor alpha (Homo sapiens) (P10276 whole entry, looked up): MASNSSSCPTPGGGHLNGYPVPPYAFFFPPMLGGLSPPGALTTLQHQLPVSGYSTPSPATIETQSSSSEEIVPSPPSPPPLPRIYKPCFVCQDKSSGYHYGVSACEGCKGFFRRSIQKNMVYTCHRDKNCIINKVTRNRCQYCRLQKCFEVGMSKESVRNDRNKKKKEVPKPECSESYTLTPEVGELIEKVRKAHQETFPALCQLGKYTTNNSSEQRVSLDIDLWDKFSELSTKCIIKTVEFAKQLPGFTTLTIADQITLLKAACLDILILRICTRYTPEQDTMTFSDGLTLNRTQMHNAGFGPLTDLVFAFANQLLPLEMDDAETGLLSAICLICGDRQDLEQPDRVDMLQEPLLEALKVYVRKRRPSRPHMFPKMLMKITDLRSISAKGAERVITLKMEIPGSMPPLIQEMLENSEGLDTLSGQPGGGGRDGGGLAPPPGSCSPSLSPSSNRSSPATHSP

The nature of experiment [9]: ATG_AP_1_CIS: Attagene CIS-FACTORIAL HepG2 Assay for human Activator Protein 1 (AP-1) (AID 2282931). The conditions noted are these: HepG2 Attagene cis-factorial AP-1 reporter mRNA; actives raise or lower the signal. Put shortly:
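Fluorescence of labelled PCR fragments separated by capillary electrophoresis gives reporter mRNA levels. HepG2 with transfected cis-regulated reporter units, 24 h exposure; DMSO serves as baseline for bidirectional curve fits.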

Active and inactive are the calls of the source. The calls were made as follows: active = hit-call score of the fitted dose curve at least 0.9, where 1 is the maximum; inactive = score below 0.9.

Chain of CCAAT/enhancer-binding protein beta (Homo sapiens) (P17676 whole entry, looked up): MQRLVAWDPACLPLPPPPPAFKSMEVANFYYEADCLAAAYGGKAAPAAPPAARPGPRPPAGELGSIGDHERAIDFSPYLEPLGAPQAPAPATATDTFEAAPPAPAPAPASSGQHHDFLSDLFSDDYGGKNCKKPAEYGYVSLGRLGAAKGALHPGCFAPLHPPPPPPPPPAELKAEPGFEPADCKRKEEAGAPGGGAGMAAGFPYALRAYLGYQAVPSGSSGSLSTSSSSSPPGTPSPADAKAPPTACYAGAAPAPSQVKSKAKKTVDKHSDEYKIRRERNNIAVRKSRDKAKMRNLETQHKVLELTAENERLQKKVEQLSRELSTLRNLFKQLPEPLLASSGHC
Chain of Aryl hydrocarbon receptor (Homo sapiens) (P35869 whole entry, looked up): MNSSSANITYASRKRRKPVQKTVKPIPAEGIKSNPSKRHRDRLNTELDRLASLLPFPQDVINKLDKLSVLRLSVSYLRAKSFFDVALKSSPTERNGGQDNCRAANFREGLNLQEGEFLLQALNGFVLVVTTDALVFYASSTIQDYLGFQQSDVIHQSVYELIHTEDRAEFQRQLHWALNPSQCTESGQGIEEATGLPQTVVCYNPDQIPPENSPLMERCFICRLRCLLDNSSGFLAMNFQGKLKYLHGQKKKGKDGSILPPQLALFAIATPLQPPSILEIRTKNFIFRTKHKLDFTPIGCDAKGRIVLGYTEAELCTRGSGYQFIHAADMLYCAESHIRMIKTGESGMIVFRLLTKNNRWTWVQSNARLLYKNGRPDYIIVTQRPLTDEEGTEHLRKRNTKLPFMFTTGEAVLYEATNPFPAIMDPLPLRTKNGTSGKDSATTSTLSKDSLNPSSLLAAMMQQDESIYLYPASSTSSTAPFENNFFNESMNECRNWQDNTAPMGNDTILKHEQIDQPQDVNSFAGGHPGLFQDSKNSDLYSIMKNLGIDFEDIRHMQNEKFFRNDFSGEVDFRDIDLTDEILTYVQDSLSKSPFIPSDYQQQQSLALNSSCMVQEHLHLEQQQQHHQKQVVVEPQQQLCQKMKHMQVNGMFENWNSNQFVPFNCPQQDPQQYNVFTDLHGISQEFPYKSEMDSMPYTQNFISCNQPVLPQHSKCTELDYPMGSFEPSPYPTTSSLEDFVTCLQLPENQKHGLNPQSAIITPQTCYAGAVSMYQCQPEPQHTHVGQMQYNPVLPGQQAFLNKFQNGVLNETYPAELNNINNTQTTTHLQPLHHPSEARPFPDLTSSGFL

Regarding `CNC(=C[N+](=O)[O-])NCCSCc1ccc(CN(C)C)o1`, the molecule was classed as inactive in [1], in experiment [2], in [3], in [4], in experiment [5] and in experiment [6]. Besides, the molecule was called inactive in experiment [7] and in experiment [8].
For the molecule `C=C(C)C(=O)OCCC[Si](OC)(OC)OC`, the molecule was classed as inactive in experiment [1], in [2], in experiment [3], in experiment [4], in experiment [5] and in [7]. Moreover, in [8], the molecule was classed as inactive.
For the molecule `C=CCOC(=O)/C=C\C(=O)OCC=C`, the AC50 (commonly the concentration giving half of the maximal activity seen) in [1] is 27.1 µM (active); in experiment [3] it was 63.8 µM (active); in experiment [4], 27.9 µM (active); in experiment [5] it was 61.2 µM (active). In addition, the outcome in [2], in [9] and in [7] was inactive.
Regarding `C=CC(=O)OCC(CO)(COC(=O)C=C)COC(=O)C=C`, the AC50 was 163 µM (active) in experiment [1], 5.31 µM (active) in experiment [3], 18 µM (active) in experiment [4] and 100 µM (active) in [7]. In addition, the result in [2] and in experiment [5] was inactive.
Turning to `NC(N)=S`, the result in experiment [1], in [2], in experiment [3], in experiment [4], in experiment [5] and in [6] was inactive. For the same molecule, in experiment [7], the molecule was called inactive.
In the case of `CC(C)C(=O)c1ccccc1`, the molecule was called inactive in experiment [1], in experiment [2], in experiment [3], in [4], in [5] and in experiment [9]. The molecule was called inactive in [6], in experiment [7] and in experiment [8].
Regarding `CN(C)C(=O)Nc1ccccc1`, the call in experiment [1], in experiment [2], in experiment [3], in [4], in [5] and in [9] was inactive. For the same molecule, the molecule was called inactive in experiment [7] and in [8].
As to `OCCCO`, the outcome in experiment [1], in experiment [2], in [3], in experiment [4], in experiment [5] and in [7] was inactive. Further, the result in experiment [8] was inactive.
Regarding `c1ccc2scnc2c1`, the molecule was classed as inactive in [1], in [2], in [3], in experiment [4], in [9] and in experiment [6]. The molecule was classed as inactive in [7] and in experiment [8]. The AC50 in experiment [5] is 50.8 µM (active).
On to `CCCCCCCCCO`, for which the molecule was classed as inactive in [1], in experiment [2], in [3], in experiment [4], in experiment [5] and in experiment [9]. For the same molecule, the molecule was called inactive in experiment [7] and in [8].
Regarding `CC/C=C\CCCCO`, the call in experiment [1], in [2], in experiment [3], in [4], in experiment [5] and in experiment [6] was inactive. Besides, in [7], the outcome was inactive.
With `COc1ccc2[nH]cc(CCNC(C)=O)c2c1`, the outcome in experiment [1], in [2], in experiment [3], in [4], in [5] and in [6] was inactive. In experiment [7], the call was inactive.
Take `C/C=C(\C)C(=O)OC/C=C(\C)CCC=C(C)C`: the molecule was called inactive in [1], in [2], in experiment [3], in experiment [4], in [5] and in experiment [9]. Besides, the molecule was classed as inactive in experiment [7] and in experiment [8].
For `Cc1cccc(O)c1`, the molecule was classed as inactive in experiment [1], in [2], in experiment [3], in experiment [4], in experiment [5] and in [9]. Moreover, the molecule was called inactive in [7].
As to `CC(C)(C)c1cccc(O)c1`, the call in experiment [1], in experiment [2], in [3], in experiment [4], in experiment [5] and in [9] was inactive. In addition, the result in experiment [7] and in [8] was inactive.
`COC(=O)c1cccc(C(=O)OC)c1`: the molecule was called inactive in experiment [1], in [2], in [3], in [4], in experiment [6] and in [7]. The result in [8] was inactive. In addition, the AC50 in experiment [5] was 71.4 µM (active).
As for `CC(CO)c1ccccc1` (stereo not drawn), the outcome in experiment [1], in experiment [2], in [3], in experiment [4], in experiment [5] and in [9] was inactive. Besides, the molecule was called inactive in [7].
Turning to `CCCO`, the outcome in experiment [1], in [2], in experiment [3], in experiment [4], in experiment [5] and in [9] was inactive. For the same molecule, the molecule was called inactive in experiment [7] and in experiment [8].
Turning to `CC=CC(=O)C1=C(C)C=CCC1(C)C`, the outcome in [1], in experiment [2], in [3], in experiment [4], in experiment [5] and in [9] was inactive. In addition, the call in experiment [7] was inactive.
Take `COc1ccc(OC)cc1`: the molecule was called inactive in [1], in experiment [2], in [3], in experiment [4], in experiment [5] and in [9]. The result in experiment [7] was inactive.
Consider `CC1=CCC(=C(C)C)CC1`, for which the molecule was classed as inactive in [1], in experiment [2], in experiment [3], in [4], in [5] and in experiment [9]. In addition, the call in [7] was inactive.
For `CCCCC1CCCCC(=O)O1` (stereo not drawn), the outcome in experiment [1], in experiment [2], in experiment [3], in [4], in experiment [5] and in [9] was inactive. Also, the outcome in [7] and in [8] was inactive.
For the molecule `FC(F)(F)c1ccc(Cl)c(Cl)c1`, the molecule was called inactive in experiment [1], in [2], in experiment [3], in experiment [4], in experiment [5] and in experiment [6]. In [7], the result was inactive.
Take `COc1cc(OC)c2ccc(=O)oc2c1`: the result in experiment [1], in [2], in experiment [3], in experiment [9], in experiment [6] and in experiment [7] was inactive. Besides, in [4], the AC50 is 2.81 µM (active).
Turning to `C=CCOCC(O)CO` (stereo not drawn), the molecule was classed as inactive in [1], in experiment [3], in [4], in experiment [5], in [9] and in [7]. Moreover, the AC50 in [2] was 100 µM (active).
Regarding `CC(C)COC(=O)c1ccccc1O`, the result in [1], in [2], in [3], in experiment [4], in experiment [9] and in experiment [6] was inactive. The call in experiment [7] was inactive.
As for `CC(=O)CC(=O)N(C)C`, the call in experiment [1], in experiment [2], in experiment [3], in experiment [4], in experiment [9] and in experiment [6] was inactive. Also, the molecule was called inactive in experiment [7].
For `[O-]/[N+](=N\O)c1ccccc1`, the call in [1], in experiment [2], in experiment [3], in experiment [4], in experiment [9] and in [6] was inactive. Moreover, the molecule was called inactive in [7] and in [8].
On to `CC(=O)C1C(=O)C=C(C)OC1=O` (stereo not drawn), for which the call in experiment [1], in [2], in experiment [3], in experiment [4], in experiment [9] and in experiment [6] was inactive. The molecule was classed as inactive in experiment [7] and in experiment [8].
Regarding `CC(=O)c1ccc(O)cc1`, the outcome in experiment [1], in experiment [2], in experiment [3], in [4], in experiment [9] and in experiment [6] was inactive. Besides, the molecule was classed as inactive in experiment [7].
On to `Cc1ccncc1`, for which the molecule was classed as inactive in experiment [1], in experiment [2], in experiment [3], in [4], in experiment [9] and in [6]. Moreover, the result in experiment [7] and in [8] was inactive.
On to `C=C1CC/C=C(\C)CC[C@@H]2[C@@H]1CC2(C)C`, for which the figures for the AC50 in experiment [1], in [3] and in experiment [4] were 124 µM (active), 42.4 µM (active) and 61.3 µM (active), respectively. Further, the result in [2], in [9], in experiment [6] and in experiment [7] was inactive.

Values taken from PubChem BioAssay (EPA / NIEHS).
